Records with an inconclusive call do not appear. The source made the active and inactive calls. The call rests on the fitted dose curve; in most records, active means well fitted activation curve with a large enough effect in the repeat runs; inconclusive means weak or mixed curves; inactive means flat fitted curve, though single readings scatter.
On the % scale 0 is the no-effect control and ±100 the full control effect.

The nature of the assay: Caspase-3/7 induction in HepG2 cells by small molecules, qHTS assay (AID 1346978). Further: nearly all actives have a fitted effect of over 15% in size. The following applies: HepG2 caspase-3/7 activation, Caspase-Glo luminescence, 17 h; series mostly up to 92.4 µM; caspase activation: at the top concentration. The source says:
National Center for Advancing Translational Sciences [NCATS] NIH Chemical Genomics Center [NCGC] U.S. Environmental Protection Agency [EPA] National Institutes of Environmental Health Sciences [NIEHS] National Toxicology Program [NTP] Assay overview: Apoptosis is a process of programmed cell death and plays a central role in the development of multicellular organisms. It is a highly regulated process and induces cell death by activating caspases, which are the members of cysteine aspartic acid-specific protease (caspase) family. Caspases involved in apoptosis are classified by their mechanism of action as initiator caspases (caspase-2, -8, -9 and -10) and executioner caspases (caspase-3, -6, and -7). Inhibition of apoptosis results in number of cancers, autoimmune diseases, inflammatory diseases and viral infection. To identify small molecule compounds that induce apoptosis, a homogeneous, luminescent Caspase-Glo 3/7 assay was used. Wild type HepG2 cells were used to screen Tox21 libraries for identifying caspase-3/7 activity inducers.
Assay Protocol Summary: HepG2 cells were dispensed at 2,000 per well in 5uL of culture medium into white solid bottom 1536-well plates (Corning Life Sciences, Corning, NY) using a Multidrop Combi (Thermo Scientific, Waltham, MA) dispenser. The assay plates were incubated at 37 C and 5% CO2 for 5hr, and then 23nL of compounds dissolved in DMSO and positive control were transferred using a Pintool station (Wako, San Diego, CA). The assay plates were incubated at 37C and 5% CO2 for 17hr. For caspase-3/7 activity read, 4uL of Caspase-Glo 3/7 reagent (Promega Corporation, Madison, WI) was added to each well of the assay plates using Flying Reagent Dispenser (FRD, Aurora Discovery, San Diego, CA) and incubated the assay plates at room temperature for 30min. The luminescence signal was quantified using a ViewLux plate reader (Perkin Elmer, Shelton, CT).
Turning to `O=[N+]([O-])c1cccc(CCl)c1`, the “caspase activation” value is 1.75% (inactive).

As for `CC(=O)CN(CC(C)=O)N=O`, the “caspase activation” value was -1.02% (inactive).

On to `CCCN1CCC[C@@H]2Cc3nc(N)ncc3C[C@H]21`, for which the “caspase activation” value is 0.0202% [at 42.5 µM] (inactive).

As to `COP(=O)(O)OC`, the “caspase activation” value was -0.854% (inactive).

Take `O=c1[nH]c2ccccc2o1`: the “caspase activation” value was -0.071% (inactive).

For `CC(C)(C)C(=O)C(Cl)Cl`, the “caspase activation” value was -0.529% (inactive).

In the case of `C=CC=O`, the “caspase activation” value was 0.604% (inactive).

In the case of `CCCCCCC1CCOC1=O` (stereo not given), the “caspase activation” value was -1.28% (inactive).

Turning to `CNC(=O)NC(O)C(Cl)(Cl)Cl` (stereo not given), the “caspase activation” value was -0.658% [at 42.5 µM] (inactive).

On to `CC(C)(N)Cc1ccccc1Cl`, for which the “caspase activation” value is 1.28% [at 42.5 µM] (inactive).

Consider `Cl/C=C/CCl`, for which the “caspase activation” value was 0.514% (inactive).

As to `Oc1ccc2c3c1O[C@H]1[C@@H](O)C=C[C@H]4[C@@H](C2)NCC[C@@]341`, the “caspase activation” value is 0.927% (inactive).

In the case of `CC(C)(C)NC[C@H](O)c1ccc(O)cc1Cl`, the “caspase activation” value was 0.284% [at 42.5 µM] (inactive).

As for `C=CCC1(C(C)CC)C(=O)NC(=O)NC1=O` (stereo not given), the “caspase activation” value is -1.87% [at 42.5 µM] (inactive).

As for `COc1ccc(C=O)cc1O`, the “caspase activation” value was -1.2% (inactive).

`CC(C)NCC(O)c1ccc([N+](=O)[O-])cc1` (stereo not given): the “caspase activation” value was -0.568% [at 42.5 µM] (inactive).

As to `CCCOC(=O)c1cncn1C(C)c1ccccc1` (stereo not given), the “caspase activation” value is 1.36% [at 42.5 µM] (inactive).

As for `C=CCCC#N`, the “caspase activation” value was -0.973% (inactive).

With `CCOC(=O)Nc1cccc(OC(=O)Nc2ccccc2)c1`, the “caspase activation” value was -14.2% (inactive).

For the compound `CC(C)(N)Cc1ccc(Cl)cc1`, the “caspase activation” value is -0.647% [at 42.5 µM] (inactive).

As for `NNCc1ccccc1`, the “caspase activation” value was -2.97% (inactive).

With `CC1=C2[C@H]3OC(=O)[C@@H](C)[C@@H]3CC[C@@]2(C)C=CC1=O`, the “caspase activation” value was 0.704% [at 42.5 µM] (inactive).

In the case of `CC1NCCOC1c1ccccc1` (stereo not given), the “caspase activation” value is -0.675% [at 42.5 µM] (inactive).

With `C[C@H](N)C(=O)c1ccccc1`, the “caspase activation” value was -0.448% (inactive).

With `Cn1c(N)nc2c3cccnc3ccc21`, the “caspase activation” value was 1.16% (inactive).

As for `CCC(C)(C#N)N=NC(C)(C#N)CC` (stereo not given), the “caspase activation” value was 0.947% (inactive).

With `COc1cc(CCN)cc(OC)c1OC`, the “caspase activation” value was 0.974% (inactive).

Take `CCC(=O)c1ccc(Cl)cc1`: the “caspase activation” value was 0.31% (inactive).

Take `COC(=O)c1ccccc1CS(=O)(=O)NC(=O)Nc1nc(OC)cc(OC)n1`: the “caspase activation” value is 1.42% (inactive).

Regarding `CC(Cl)(Cl)Cl`, the “caspase activation” value is 0.0423% (inactive).

On to `C=CCN1CC[C@]23CCCC[C@H]2[C@H]1Cc1ccc(O)cc13`, for which the “caspase activation” value is -0.622% [at 42.5 µM] (inactive).

`CCOC(=O)NC(C)(C)Cc1ccc(Cl)cc1`: the “caspase activation” value is 0.123% [at 42.5 µM] (inactive).

Consider `Cc1ccc2c(c1)C1CN(C)CCC1N2` (stereo not given), for which the caspase activation was -1.19% [at 19 µM] (inactive).

`CCOC(=O)C(Cl)Cc1cc(-n2nc(C)n(C(F)F)c2=O)c(F)cc1Cl` (stereo not given): the “caspase activation” value is -1.02% (inactive).

`CCNc1nc(NCC)nc(SC)n1`: the “caspase activation” value is 0.108% (inactive).

Consider `Clc1cc2c(cc1Cl)Oc1cc(Cl)c(Cl)cc1O2`, for which the caspase activation was 2.22% [at 0.349 µM] (inactive).

For `CN(C)C(=O)Oc1cc(OC(=O)N(C)C)cc(C(O)CNC(C)(C)C)c1` (stereo not given), the “caspase activation” value is 0.218% [at 42.5 µM] (inactive).

As for `ClC1=C(Cl)C2(Cl)C(CBr)CC1(Cl)C2(Cl)Cl` (stereo not given), the compound was classed as inactive.

Consider `CN=CNc1ccc(C)cc1C`, for which the “caspase activation” value was 1.09% (inactive).

As for `Clc1nc(Cl)nc(Nc2ccccc2Cl)n1`, the “caspase activation” value was -3.21% (inactive).

Source of the values: PubChem BioAssay (Tox21).
